# Screening results from PubChem.
# Six1-Eya2 inh: qHTS Assay for Inhibitors of the Six1/Eya2 Interaction; AlphaScreen GST-Six1/His-Eya2 binding, biochemical; active compounds read low; activity change, % (concentration not given with the values); 360,000 tested, 0.56% active; AID 651725, 2012; in the data active means activity change below about -65%; inconclusive means mostly about -30% to -63%
#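 AlphaScreen with GST-Six1 and His-Eya2 (5X mix: 250 nM and 500 nM), glutathione donor and nickel acceptor beads; buffer 50 mM Tris pH 8.0, 300 mM NaCl, 1 mM TCEP; 1 h at 37 C in the dark.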
# HP1b chromo inh: HTS for Inhibitors of HP1-beta Chromodomain Interactions with Methylated Histone Tails; Chromobox protein homolog 1 (Homo sapiens), P83916; AlphaScreen HP1-beta / biotin-H3K9me3 peptide binding; Potency, µM (series often up to 114 µM), usual class: inhibitors; 390,000 tested, 0.56% active; further: nearly all actives have a fitted effect of over 70% in size
#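 AlphaScreen: HP1-beta (50 nM) preformed 30 min with biotin-H3(1-18)K9me3 peptide (50 nM) in PBS pH 7.4, 0.01% Tween-20. Compound added for 30 min at RT, then streptavidin donor/nickel chelate acceptor beads (10 ug/mL) for 30 min.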
# G9a block: qHTS Assay for Inhibitors of Histone Lysine Methyltransferase G9a; AID 504332, 2011; G9a H3K9 monomethylation, AlphaScreen, 2 h; 350,000 tested, 8.8% active; Potency, µM (highest dose often 102 µM), usual class: inhibitors; further: nearly all actives have a fitted effect of over 75% in size
#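 Using a bead-based AlphaScreen, monomethylated H3K9 product from 2 h room-temperature reactions (G9a 20 nM, peptide 500 nM, SAM 20 uM) was detected with 0.5 ug/mL rabbit anti-H3K9me1 antibody.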
# JMJD2A Tudor inh: qHTS Assay for Inhibitors of JMJD2A-Tudor Domain | AlphaScreen JMJD2A-Tudor / H3K4me3 peptide binding | Potency, µM (series often up to 114 µM), hits mostly inhibitors | 390,000 tested, 4.4% active | AID 504339, 2011; further: nearly all actives have a fitted effect of over 50% in size
# CtBP-E1A inh: qHTS Assay for Inhibitors of the CtBP/E1A Interaction | CtBP / adenovirus E1A interaction (AlphaScreen) | AlphaScreen GST-E1A/His-CtBP binding, 1536-well; active compounds read low | activity change, % (concentration not given with the values) | 340,000 tested, 0.49% active; in the data active means activity change below about -65%; inconclusive means mostly about -30% to -63%
#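 GST-E1A and His-tagged CtBP (125 nM each as 5X stock) were preincubated with pin-transferred compound for 2 h at 37 °C in the dark, then glutathione donor and nickel acceptor beads were added for 1 h before AlphaScreen reading.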
# BAZ2B block: qHTS Assay for Inhibitors of BAZ2B; Bromodomain adjacent to zinc finger domain protein 2B (Homo sapiens), Q9UIF8; AlphaScreen BAZ2B-H3K14Ac peptide displacement; Potency, µM (titrated, usually from 114 µM), most hits filed as inhibitors; 360,000 tested, 4.4% active; AID 504333, 2011; further: nearly all actives have a fitted effect of over 60% in size
#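 In this displacement format the biotinylated H3(5-23) peptide acetylated at Lys14 serves as ligand at 50 nM, with BAZ2B at 50 nM in PBS pH 7.4 containing 0.01% Tween-20. Donor and acceptor beads are 10 ug/mL final.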
# A number is an active result; . = inactive; ? = inconclusive; / = no result given; [ ] = another dose, or the depositor's remark. A selection: hits, their analogues and other compounds. The true share with any hit is near 10%. Unless noted, the call rests on the fitted dose curve; in most records, active means well fitted inhibition curve with a large enough effect; inconclusive means small, poorly fitted or top-dose-only effect; inactive means no such curve, though single readings can be large or run the other way.
SMILES,Six1-Eya2 inh,HP1b chromo inh,G9a block,JMJD2A Tudor inh,CtBP-E1A inh,BAZ2B block
Nc1cc2c(cc1Cl)-c1ccc(Cl)cc1C2,.,.,/,.,.,/
O=C(NC1CCCCCC1)c1c2c(nc3ccccc13)CCN(Cc1ccccc1)C2,.,.,1.4µM,.,.,.
CCOC(=O)c1c(C)[nH]c(CCC(=O)Nc2ccccc2C(=O)OC)c1C,/,.,.,.,/,.
COc1cccc(C(c2nnnn2Cc2ccco2)N2CCN(Cc3ccccc3)CC2)c1OC (stereo not given),.,.,.[12.7 µM],.,.,50.1µM
COc1ccc(NC(=O)c2ccc(-c3ccc(-c4noc(C)n4)cc3C)cc2)cc1N1CCN(C)CC1,.,?,25.1µM,44.7µM,.,35.5µM
CCCc1c(Cc2cccc(F)c2)ncn1Cc1cccc(-c2ccccc2)c1,.,/,/,/,.,/
Cn1nc(C(C)(C)C)cc1C(=O)N1CCCCC1c1cc(C(=O)Nc2ccccc2Cl)no1 (stereo not given),.,/,/,/,.,/
Cc1ccc(CNc2ccc3c(c2)OCO3)c(C)c1,/,/,13µM,/,/,45µM
CN(C)N1C(N)=C(C#N)C(c2ccc(Br)cc2)C2=C1CC(C)(C)CC2=O (stereo not given),.,.,.,.,.,.
COc1ccc2c(c1)CC(NC(=O)Nc1ccc(Br)c(C)c1)CO2 (stereo not given),/,.,.,.,/,.
C/C(=N\NS(=O)(=O)c1ccc(C)c([N+](=O)[O-])c1)c1ccc2c(c1)OCO2,.,.,45µM,.,/,.
O=C(NCc1ccc2c(c1)OCO2)c1ccc2c(c1)N(Cc1ccccc1F)C(=O)c1ccccc1S2=O (stereo not given),/,.,.,.,/,.
Cc1cccc(-c2nn3c(=O)cc(CN4CCN(C(=O)c5ccccc5Br)CC4)nc3s2)c1,/,.,.,.,/,.
O=C(CSc1ccc(-c2ccco2)nn1)NCc1ccc(Cl)cc1,.,.,?,.,.,.
COc1ccc(CNC(=O)C[C@H]2C[C@H](C(=O)N3CCCCC3)[C@@]3(C)c4[nH]c5cc(-c6ccco6)ccc5c4CCN3C2=O)cc1OC,.,?,/,56µM,.,/
Cc1ccc(OCCNCc2ccccc2)c(C)c1,.,?,14µM,1µM,.,?
O=S(=O)(c1ccccc1)c1nc(-c2ccccc2F)oc1N1CCOCC1,/,.,?,.,/,?
COc1ccc(N(CC(=O)NC2CCCCC2)C(=O)CNC(=O)c2ccco2)cc1,.,.,.,.,.,.
CN(C)c1ncc2nc(-c3cccs3)c(=O)n(CCc3ccccc3)c2n1,/,/,.[0.501 µM],/,/,/
Cc1ccc(C)c(NCc2n[nH]c(=S)n2-c2ccccc2)c1,.,.,/,?,.,.
COc1ccc(C(=O)CCN2CCC(C)CC2)cc1,.,.,15.8µM,.,.,.
Cn1cc(C(=O)O)c(=O)c2cc(S(=O)(=O)N3CCCCC3)ccc21,/,.,?,89.1µM,/,.
CCc1ccc2[nH]c(=O)c(CN(CCCN3CCOCC3)C(=O)Nc3cccc(Cl)c3)cc2c1,.,.,50µM,?,.,?
O=C(CCCCCn1c(=O)c2sccc2n(CC(=O)Nc2cccc(Cl)c2)c1=O)NCc1ccc2c(c1)OCO2,/,.,.,.,/,?
O=C(COC(=O)C1CCN(S(=O)(=O)c2c(Cl)cccc2Cl)CC1)NCc1ccco1,.,.,50.1µM,.,.,.
SMILES,Six1-Eya2 inh,HP1b chromo inh,G9a block,JMJD2A Tudor inh,CtBP-E1A inh,BAZ2B block
C#CCOCCOCCOCCNc1nc(N2CCN(C(=O)[C@H]([C@@H](C)CC)n3cc([C@@H](N)CC(C)C)nn3)CC2)nc(N2CCN(C(=O)[C@H](Cc3cc4ccccc4[nH]3)n3cc([C@@H](N)CC(C)C)nn3)CC2)n1,/,/,?,/,/,56µM
C=CCn1c(C)cc(-c2csc(NC)n2)c1C,.,?,8.9µM,40µM,.,/
Cc1cccc(NC(=O)c2c(NC(=O)C(F)(F)F)sc3c2CCCCC3)c1,/,.,?,?,/,.
NC(=O)C1CCN(c2cc(Cl)nc(N)n2)CC1,.,.,.,10µM,.,.
COc1ccc(C2NCCc3c2[nH]c2ccccc32)cc1COc1ccc(F)cc1 (stereo not given),.,?,?,39.8µM,?,35.5µM
COc1ccc(OC)c(CN2CCC(C(=O)N3CCN(c4ccccc4F)CC3)CC2)c1,.,?,10µM,1.4µM,.,?
CC1(C)Cc2c(c(N3CCOCC3)nc3sc(C(=O)N4CCCCC4)c(N)c23)CO1,.,.,4.5µM,?,.,.
O=[N+]([O-])c1ccccc1C1Nc2cccc3cccc(c23)N1,.,?,2.8µM,40µM,.,32µM
CC(C)OC(=O)C(C#N)c1nc2ccccc2nc1N1CCCC1 (stereo not given),.,.,11µM,.,.,.
CN(Cc1ccco1)c1ncncc1-c1cccc(NS(C)(=O)=O)c1,/,/,.[0.501 µM],/,/,/
CC(C)N=C1NN=C(c2cccs2)CS1,.,.,20µM,.,.,.
CC(=O)N1CCN(c2nc(-c3ccco3)c3c(c2C#N)CC(C)(C)SC3)CC1,.,.,.,.[11.4 µM],.,.
CCOc1ccccc1NC(=O)CN(CCc1ccccc1)S(=O)(=O)c1ccc(C)cc1,/,.,.,.,/,.
Cc1cc(NC(=O)Cc2ccsc2)ccc1Br,.,.,.,.,.,.
O=C(OCCNC(=O)c1cc2ccccc2oc1=O)c1cccnc1,.,.,?,.,.,.
COc1ccc(-c2n[nH]c(=S)n2CC(C)C)cc1,.,.,1µM,4µM,.,.
CCCN(CCC)C(=O)Cn1c(=O)n(CCCCCC(=O)NCc2ccccc2Cl)c(=O)c2sccc21,/,.,.,.,/,.
N#Cc1nc(COc2ccccc2)oc1N1CCN(c2cccc(Cl)c2)CC1,.,.,?,.,.,?
CNC(=O)c1nnsc1S(=O)c1ccc(Cl)cc1 (stereo not given),.,.,35µM,.,.,.
CC(=O)c1cc(-c2ccccc2)n(CC(=O)NCCc2ccc(C)cc2)c1C,/,.,.,.,/,.
Cc1cccc(-c2sc(Nc3ccccc3)n[n+]2-c2ccccc2)c1,.,.,.[2.33 µM],79µM,.,50µM
COc1cc(OC)cc(-c2sc3ccc(OC)cc3c2C#CC2(N)CCCCC2)c1,.,.,/,.,.,/
COC(=O)COc1ccc(S(=O)(=O)N2CCN(c3ccccc3)CC2)cc1,.,.,.,.,.,.
COc1ccc(-c2cn(-c3ccc(C)cc3C)c(=O)[nH]2)cc1OC,.,.,11µM,.,.,.
O=C(COC(=O)c1ccc(Br)o1)Nc1nc2ccccc2s1,.,?,.,.,.,.
COc1ccc(N2CCN(C(=O)c3cccc(S(=O)(=O)N4CCCc5ccccc54)c3)CC2)cc1,.,.,.[12.7 µM],?,/,?
Cc1ccc(-n2c(C)cc(/C=N/NC(=O)c3ccncc3)c2C)cc1C,.,.,50.1µM,?,.,50.1µM
Oc1ccc(N=Nc2ccc3c(c2)OCCO3)c2cccnc12,-77,?,.,20µM,-84,?
Cc1cc(C)nc(SCNC(=O)c2ccc(Cl)cc2)n1,.,.,50µM,?,.,.
CC(=O)c1cccc(CN2CCCC(C(=O)c3ccc4c(c3)OCO4)C2)c1 (stereo not given),.,.,/,.,.,.
